From PubChem BioAssay AID2202241 (National Center for Advancing Translational Sciences (NCATS), 2025) come the findings set out here.

SMILES strings stand for the structures. The source made the active and inactive calls. The rule behind the calls is not given here. Square brackets hold non-standard residues; d marks the D form. Peptide text beside a SMILES is read from it. * marks the point of attachment. Dolaproine = CO[C@@H]([C@@H]1CCCN1)[C@@H](C)C(=O)O; Dil = CC[C@H](C)[C@H](NC)[C@@H](CC(=O)O)OC; NMe2Val = CC(C)[C@@H](C(=O)*)N(C)C; X1 = C[C@@H](N*)[C@@H](O)c1ccccc1; NMeV = CN[C@H](C(=O)O)C(C)C

The nature of this experiment: Identification of antibody-drug conjugate (ADC) payloads which are substrates of ATP-binding cassette drug efflux transporters: cell line panel data. The settings on record: 99 cancer cell line panel, CellTiter-Glo viability, 48 h; active compounds read low. The source says: Antibody-drug conjugates (ADCs) feature an antibody recognizing a specific protein joined to a potent toxic payload. Numerous antibody-drug conjugates have received FDA approval; however, clinical resistance arises. Resistance mechanisms include decreased expression or mutation of the antibody target, impaired payload release, or increased expression of ATP-binding cassette (ABC) efflux transporters associated with multidrug resistance. We therefore sought to characterize the activity of ADC payloads across a broad set of cancer cell lines. We performed a high-throughput screen with 27 common ADC payloads against a panel of 99 cell lines to assess sensitivity to various payloads. Duocarmycin DM and PNU-159682 were exquisitely toxic across the panel of cancer cell lines of varying origins. These findings highlight the potentially broad applicability of Duocarmycin DM and PNU-159682 as ADC payloads in future ADC development.
Compounds were sourced from Levena Biopharma (San Diego, CA), Selleck Chem (Houston, TX), ChemieTek (Indianapolis, IN), or Microsource Discovery Systems (Gaylordsville, CT). Cell line sources and culture conditions were as follows: CAL-27 (ATCC: CRL-2095) and Hs 766T (ATCC: HTB-134) were grown in DMEM media +10% FBS. RKO (ATCC: CRL-2577), A-427 (ATCC: […]), BT-20 (ATCC: HTB-19), Detroit562 (ATCC: CCL-138), HARA-B (Cytion: 300465), PA-1 (ATCC: CRL-1572), TCCSUP (ATCC: […]), UM-UC-3 (ATCC: CRL-1749), and WI-38 (ATCC: CCL-75) were grown in EMEM media +10% FBS. AGS (ATCC: CRL-1739) was grown in F12K media +10% FBS. JJN-3 (DSMZ: ACC 541) was grown in IMDM media +20% FBS. 769-P (ATCC: CRL-1933), 786-O (ATCC: CRL-1932), A-375 (ATCC: CRL-1619), A-431 (ATCC: CRL-1555), A-549 (ATCC: CCL-185), A2780 (Cytion: 300491), ACHN (ATCC: CRL-1611), BT-474 (ATCC: HTB-20), BT-549 (ATCC: HTB-122), CCRF-CEM (ATCC: CCL-119), Daudi (ATCC: CCL-213), HaCaT (Cytion: 300493), HCC38 (ATCC: CRL-2314), HCC827 (ATCC: CRL-2868), HCT15 (ATCC: CCL-225), HEL 92.1.7 (ATCC: TIB-180), Hs 352.Sk (ATCC: CRL-7250), Hs578T (ATCC: HTB-126), HT-1080 (ATCC: CCL-121), HuCC-T1 (Riken Bioresource Center: RCB1960), HuP-T3 (DSMZ: ACC 259), HuP-T4 (DSMZ: ACC 223), IM-9 (ATCC: CCL-159), JJ012 (Gift: Karina Galoian (University of Miami)), JM-1 (ATCC: CRL-10423), K-562 (ATCC: CCL-243), Kasumi-3 (ATCC: CRL-2725), KMS-12-BM (DSMZ: ACC 551), LOUCY (ATCC: CRL-2629), LoVo (ATCC: CCL-229), MCF-7 (ATCC: HTB-22), MDA-MB-231 (ATCC: HTB-26), MDA-MB-436 (ATCC: HTB-130), MDA-MB-468 (ATCC: HTB-132), MIA PaCa-2 (ATCC: CRL-1420), MM1.R (ATCC: CRL-2975), MM1.S (ATCC: CRL-2974), NALM-6 (ATCC: CRL-3273), NCI-H1299 (ATCC: CRL-5803), NCI-H1355 (ATCC: CRL-5865), NCI-H1395 (ATCC: CRL-5868), NCI-H1437 (ATCC: CRL-5872), NCI-H2122 (ATCC: CRL-5985), NCI-H2170 (ATCC: CRL-5928), NCI-H226 (ATCC: CRL-5826), NCI-H23 (ATCC: CRL-5800), NCI-H322M (NIH: NCI-60), NCI-H460 (ATCC: HTB-177), NCI-H522 (ATCC: CRL-5810), NCI-H929 (ATCC: CRL-3580), NIH 3T3 (ATCC: CRL-1658), OCI-M2 (DSMZ: ACC 619), OPM-2 (DSMZ: ACCC 50), OVCAR-3 (ATCC: HTB-161), OVCAR-4 (Gift: Phil Lorenzi MD Anderson), OVCAR-8 (Gift: Phil Lorenzi MD Anderson), Panc 10.05 (ATCC: CRL-2547), PANC-1 (ATCC: CRL-1469), Pfeiffer (ATCC: CRL-2632), PL45 (ATCC: CRL-2558), PSN1 (ATCC: CRL-3211), Raji (ATCC: CCL-86), RD (Gift: Mari Yohe NCI), RPMI-8226 (ATCC: CRM-CCL-155), RS4;11 (ATCC: CRL-1873), SK-BR-3 (ATCC: HTB-30), SK-MEL-28 (ATCC: HTB-72), SMS-CTR (Gift: Mari Yohe NCI), SNU-16 (ATCC: CRL-5974), SU-DHL-8 (ATCC: CRL-2961), SU.86.86 (ATCC: CRL-1837), SW1990 (ATCC: CRL-2172), SW403 (ATCC: CCL-230), SW480 (ATCC: CCL-228), SW579 (ATCC: HTB-107), T-47D (ATCC: HTB-133), T24 (ATCC: HTB-4), and U-937 (ATCC: CRL-1593.2) were grown in RPMI +10% FBS. U266B1 (ATCC: TIB-196) were grown in RPMI +15% FBS. ME-1 (ATCC: HB-119), MOLM-13 (DSMZ: ACC 554), AMO1 (DSMZ: ACC 538), MOLP-8 (DSMZ: ACC 569), MV4-11 (ATCC: CRL-9591), PL-21 (DSMZ: ACC 536), and L-363 (DSMZ: ACC 49) were grown in RPMI +20% FBS. […]
In general terms: ATP-based viability assays read luminescence as a measure of living cells.
For `CC[C@H](C)[C@@H]1NC(=O)CNC(=O)[C@H]2Cc3c([nH]c4cc(O)ccc34)S(=O)C[C@H](NC(=O)CNC1=O)C(=O)N[C@@H](CC(N)=O)C(=O)N1C[C@H](O)C[C@H]1C(=O)N[C@@H]([C@@H](C)[C@@H](O)CO)C(=O)N2` (stereo partly specified), the viability AUC is 992 (active).

With `COc1cccc2c1C(=O)c1c(O)c3c(c(O)c1C2=O)C[C@@](O)(C(=O)CO)CC3OC1CC(N2CCOC(OC)C2)C(O)C(C)O1` (stereo partly specified), the viability AUC is 666 (active).

As for `CC[C@H](C)[C@@H]([C@@H](CC(=O)N1CCC[C@H]1[C@H](OC)[C@@H](C)C(=O)N[C@@H](Cc1ccccc1)C(=O)O)OC)N(C)C(=O)[C@@H](NC(=O)[C@H](C(C)C)N(C)C)C(C)C` (NMe2Val-V[Dil][Dolaproine]F-OH), the viability AUC is 932 (active).

Regarding `COc1cc2cc(c1Cl)N(C)C(=O)C[C@H](OC(=O)C(C)C)[C@]1(C)O[C@H]1[C@H](C)[C@@H]1C[C@@](O)(NC(=O)O1)[C@H](OC)C=CC=C(C)C2`, the viability AUC was 756 (active).

Consider `COc1cc2cc(c1Cl)N(C)C(=O)C[C@H](OC(=O)[C@H](C)N(C)C(=O)CCC(C)(C)S)[C@]1(C)OC1[C@H](C)C1C[C@@](O)(NC(=O)O1)[C@H](OC)/C=C/C=C(\C)C2` (stereo partly specified), for which the viability AUC was 777 (active).

With `CC[C@H](C)[C@H](NC(=O)[C@H]1CCCCN1C)C(=O)N(C)[C@H](C[C@@H](OC(C)=O)c1nc(C(=O)N[C@@H](Cc2ccccc2)C[C@H](C)C(=O)O)cs1)C(C)C`, the viability AUC is 793 (active).

On to `COc1cc2cc(C(=O)N3C[C@@H](CCl)c4c3cc(O)c3ccccc43)[nH]c2c(OC)c1OC`, for which the viability AUC is 654 (active).

With `COc1cc2cc(c1Cl)N(C)C(=O)C[C@H](OC(=O)[C@H](C)N(C)C(=O)CCS)[C@]1(C)OC1[C@H](C)C1C[C@@](O)(NC(=O)O1)[C@H](OC)/C=C/C=C(\C)C2` (stereo partly specified), the viability AUC is 817 (active).

For the compound `CC[C@H](C)[C@@H]([C@@H](CC(=O)N1CCC[C@H]1[C@H](OC)[C@@H](C)C(=O)N[C@H](C)[C@@H](O)c1ccccc1)OC)N(C)C(=O)[C@@H](NC(=O)[C@H](C(C)C)N(C)C)C(C)C`, the viability AUC is 699 (active).

For `CC[C@H](C)[C@H](NC(=O)[C@H]1CCCCN1C)C(=O)N(C)[C@H](C[C@@H](OC(C)=O)c1nc(C(=O)O)cs1)C(C)C`, the viability AUC is 982 (active).

Regarding `CC[C@H](C)[C@@H]([C@@H](CC(=O)N1CCC[C@H]1[C@H](OC)[C@@H](C)C(=O)N[C@H](C)[C@@H](O)c1ccccc1)OC)N(C)C(=O)[C@@H](NC(=O)[C@@H](NC)C(C)C)C(C)C` (H-[NMeV]V[Dil][Dolaproine]-X1), the viability AUC is 816 (active).
